Assay results taken from PubChem BioAssay (NCI).
Values joined by “and” are separate entries in the source; they are usually repeats but may differ in a detail not shown here. Identical values can stand only once. About 79,000 compounds went through this panel and 15% of them were active in at least one assay; those are over-represented in the sample as a whole. Active and inactive are the calls of the source. Cut-off read from the data, not from the text of the source: active = growth inhibition above about 70%; inactive = the rest.

What was measured:
[1] = NCI Yeast Anticancer Drug Screen. Data for the rad50 strain (AID 155);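 note: 0% = growth of vehicle-only cultures of the same strain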; conditions: S. cerevisiae rad50 strain growth inhibition, stronger effect = higher value
Summary of the method: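 Genetically altered yeast (DNA repair pathway); compound treatment; growth inhibition vs vehicle ctrl.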

[2] = NCI Yeast Anticancer Drug Screen. Data for the mec2-1 strain (AID 157); conditions: S. cerevisiae mec2-1 strain, stronger effect = higher value
Summary of the method: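 Compounds were applied to mec2-1 yeast cells. Their growth was then compared with that of vehicle-treated cultures to give growth inhibition.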

[3] = NCI Yeast Anticancer Drug Screen. Data for the sgs1 mgt1 strain (AID 161);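 note: 0% = growth of cultures given vehicle only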; conditions: S. cerevisiae sgs1 mgt1 strain, stronger effect = higher value
Summary of the method: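 Compounds are added to genetically altered yeast, and growth is compared with cultures given vehicle alone to give percent inhibition.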

[4] = NCI Yeast Anticancer Drug Screen. Data for the cln2 rad14 strain (AID 165);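 note: 0% = growth equal to vehicle treated cultures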; conditions: S. cerevisiae cln2 rad14 strain, stronger effect = higher value
Summary of the method: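 Strain: cln2 rad14 yeast, altered in cell cycle control and DNA damage repair. Read-out: growth inhibition vs vehicle.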

[5] = NCI Yeast Anticancer Drug Screen. Data for the bub3 strain (AID 167); conditions: S. cerevisiae bub3 mutant strain, stronger effect = higher value
Summary of the method: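 Yeast carrying a defined mutation is treated with each compound, and growth is compared with that of vehicle-exposed cells to give inhibition.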

[6] = NCI Yeast Anticancer Drug Screen. Data for the mlh1 rad18 strain (AID 175); conditions: S. cerevisiae mlh1 rad18 strain growth inhibition, stronger effect = higher value
Summary of the method: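 A repair-deficient yeast strain is exposed to test compound, and growth is scored relative to vehicle-treated controls.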

[7] = at 5.0 µM (retest, dose inferred, filed as 0.5)
[8] = at 50.0 µM (retest, dose inferred, filed as 5.0)

Measured: growth inhibition

O=CNc1ccccc1.[Hg]
active: [1]; [7] 98% | [1]; [8] 98% | [1]; at 50.0 µM 99.7% | [2]; [7] 99% | [2]; [8] 99% | [2]; at 50.0 µM 99.6% | [3]; [7] 99% | [3]; [8] 98% | [3]; at 50.0 µM 99.4% | [4]; [7] 99% | [4]; [8] 98% | [4]; at 50.0 µM 99.3% | [5]; [7] 99% | [5]; [8] 98% | [5]; at 50.0 µM 99.5% | [6]; [7] 98% | [6]; [8] 98% | [6]; at 50.0 µM 99.4%

C/C(=N\NS(=O)(=O)c1ccc(C)cc1)C(CN1CCOCC1)C(c1ccccc1)c1c(O)c2ccccc2oc1=O (configuration not stated)
active: [1]; at 50.0 µM 88.5% | [2]; at 50.0 µM 85.8% | [3]; at 50.0 µM 87.4% | [4]; at 50.0 µM 89.2% | [5]; at 50.0 µM 83.7% | [6]; at 50.0 µM 87.6%
inactive: [1]; [7] 15% | [1]; [8] 15% | [2]; [7] 4% | [2]; [8] 4% | [3]; [7] 15% | [3]; [8] 15% | [4]; [7] 5% | [4]; [8] 5% | [5]; [7] 3% | [5]; [8] 3% | [6]; [7] 9% | [6]; [8] 9%

CCOC(=O)C1CC12c1ccccc1-c1ccccc12 (configuration not stated)
inactive: [1]; [7] 2% | [1]; [8] 23% | [2]; [7] -6% | [2]; [8] 29% | [2]; at 50.0 µM 52.9% | [3]; [7] -23% | [3]; [8] 48% | [3]; at 50.0 µM 67.2% | [4]; [7] -6% | [4]; [8] -5% | [4]; at 50.0 µM 19.8% | [5]; [7] 1% | [5]; [8] 4% | [5]; at 50.0 µM 14.9% | [6]; [7] -1% | [6]; [8] 41% | [6]; at 50.0 µM 69.5%
active: [1]; at 50.0 µM 73.5%

O=c1[nH]cc(Cn2cnc3ncccc3c2=O)c(=O)[nH]1
inactive: [1]; [7] -5% | [1]; [8] -4% | [1]; at 50.0 µM 6.4% | [2]; [7] -5% | [2]; [8] -5% | [2]; at 50.0 µM 7.55% | [3]; [7] -3% | [3]; [8] -1% | [3]; at 50.0 µM -2.1% | [4]; [7] -3% | [4]; [8] -11% | [4]; at 50.0 µM 40.5% | [5]; [7] -4% | [5]; [8] -2% | [5]; at 50.0 µM -18.2% | [6]; [7] -8% | [6]; [8] -5% | [6]; at 50.0 µM -16.5%

O=P1(NCCCl)OC(c2ccccc2)=CCN1CCCl (configuration not stated)
inactive: [1]; [7] -1% | [1]; [8] -1% | [2]; [7] -5% | [2]; [8] 6% | [3]; [7] 1% | [3]; [8] -1% | [4]; [7] -2% | [4]; [8] 5% | [5]; [7] -2% | [5]; [8] -1% | [6]; [7] -3% | [6]; [8] 1%
active: [1]; at 50.0 µM 97.9% | [2]; at 50.0 µM 94.1% | [3]; at 50.0 µM 99% | [4]; at 50.0 µM 96% | [5]; at 50.0 µM 89.6% | [6]; at 50.0 µM 98.8%

O=[As]c1ccc(Cl)cc1Cl (configuration not stated)
active: [1]; [7] 100% | [1]; [8] 99% | [1]; at 50.0 µM 99.7% | [2]; [7] 100% | [2]; [8] 100% | [2]; at 50.0 µM 99.7% | [3]; [7] 99% | [3]; [8] 100% | [3]; at 50.0 µM 99.7% | [4]; [7] 100% | [4]; [8] 99% | [4]; at 50.0 µM 99.3% | [5]; [7] 99% | [5]; [8] 100% | [5]; at 50.0 µM 99.2% | [6]; [7] 100% | [6]; [8] 99% | [6]; at 50.0 µM 99.3%

CCCCCCCC1(c2ccc(N)cc2)CCC(=O)NC1=O (configuration not stated)
inactive: [1]; [7] 31% | [1]; [8] 36% | [2]; [7] 0% | [2]; [8] 61% | [2]; at 50.0 µM 27.9% | [3]; [7] 8% | [3]; at 50.0 µM 54.2% | [4]; [7] -8% | [4]; [8] 26% | [4]; at 50.0 µM 33.8% | [5]; [7] 0% | [5]; [8] 21% | [5]; at 50.0 µM 56% | [6]; [7] -2% | [6]; [8] 35% | [6]; at 50.0 µM 37.1%
active: [1]; at 50.0 µM 73% | [3]; [8] 96%

CCCCCCCCCCCCCCCC[N+](C)(C)CCBr
active: [1]; [7] 99% | [1]; [8] 98% | [1]; at 50.0 µM 89.2% and 98.8% | [2]; [7] 99% | [2]; [8] 99% | [2]; at 50.0 µM 92.5% and 99.2% | [3]; [7] 99% | [3]; [8] 99% | [3]; at 50.0 µM 87.2% and 99.3% | [4]; [7] 99% | [4]; [8] 99% | [4]; at 50.0 µM 89.2% and 99.2% | [5]; [7] 99% | [5]; [8] 99% | [5]; at 50.0 µM 82.3% and 99.1% | [6]; [7] 98% | [6]; [8] 98% | [6]; at 50.0 µM 92.3% and 99.2%

ClCCN(CCCl)c1ccc(CN2CCCN(Cc3ccc(N(CCCl)CCCl)cc3Cl)C2c2ccncc2)c(Cl)c1
inactive: [1]; [7] 2% | [2]; [7] 4% | [3]; [7] -4% | [4]; [7] -5% | [4]; at 50.0 µM 43.9% | [5]; [7] 0% | [5]; at 50.0 µM 1.9% | [6]; [7] 9%
active: [1]; [8] 91% | [1]; at 50.0 µM 93.5% | [2]; [8] 96% | [2]; at 50.0 µM 96.8% | [3]; [8] 96% | [3]; at 50.0 µM 93.9% | [4]; [8] 94% | [5]; [8] 93% | [6]; [8] 95% | [6]; at 50.0 µM 97.1%
